In the library only some 2.8% were active in any assay of this set; here they are far more common.
Env fusion inh: HIV envelope-mediated fusion inhibition | inhibition, % at 12.3 µM | AID 651610 | 360,000 compounds, 1.1% hits | HeLa-JRFL Env/CEM21 cell fusion, luciferase;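 active = mean replicate inhibition score of at least 50 and every replicate individually at or above 50; inconclusive = only one of the two criteria met; inactive = mean below 50 and not all replicates reaching 50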;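 also: 0% = plate neutral controls and 100% = maraviroc near 300 nM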
NSD2 inh: blocks human histone methyltransferase NSD2 | NSD2 peptide methylation, AlphaScreen, 120 min | 310,000 compounds, 0.54% hits | AID 743445 | O96028 | inhibition, % at 12.5 µM; in the data active = inhibition above about 50%
Glyco luc inh: blocks N-linked glycosylation in D54 reporter cells; D54 ERlucT glycosylation luciferase reporter, 24 h; percent of 100 nM tunicamycin response; reporter increase, % at 12.5 µM; 360,000 compounds, 0.23% hits;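 active = mean luciferase reporter signal, scaled so untreated is 0 and the glycosylation-blocking control 100, at or above a set limit in every replicate; inconclusive = mean reaches the limit but not every replicate does; inactive = mean below the limit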;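 also: luciferase carries N-glycosylation sites so blocking glycosylation raises the light; 0% = median of neutral control wells and 100% = median of 100 nM tunicamycin wells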
PAX8 inh HTS: lowers PAX8-driven luciferase in RMG-I cells; RMG-I TPO-luciferase reporter, SteadyGlo, 24 h; AID 652154; inhibition, % at 12.6 µM; 360,000 compounds, 1.2% hits;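 active = mean replicate inhibition at least 60% with every replicate also reaching 60%; inconclusive = only one of the two criteria is met; inactive = mean below 60% and not all replicates reaching 60%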;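 also: luciferase light reporting Pax8 driven TPO promoter activity; plate controls were median of neutral control wells for no effect and mitoxantrone controls for full effect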
EBV LMP1 NFkB: Epstein-Barr LMP1 NF-kappaB reporter inhibition; LMP1-induced NF-kappaB luciferase reporter cells, luminescence; inhibition, % at 12.5 µM; 350,000 compounds, 0.69% hits; in the data active = inhibition above about 41%; inconclusive = no clear call, values can overlap the other calls;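 also: 0% = neutral control wells and 100% = reference inhibitor control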
Shn3 3UTR inh: inhibitors of Schnurri-3 3'UTR reporter in osteoblasts | Clone20 osteoblast Shn3 3'UTR firefly luciferase, 24 h | inhibition, % at 12.5 µM | 360,000 compounds, 0.52% hits | AID 588674;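 active = mean inhibition of at least 75% with every replicate also reaching 75%; inconclusive = mean inhibition at least 75% but some replicate below; inactive = mean inhibition below 75%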;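 also: 0% = median of neutral control wells and 100% = pilot-screen positive control compound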
The depositor's hits bear a star; ? = inconclusive; / = no result shown; [ ] = remark or other dose.

SMILES | Env fusion inh | NSD2 inh | Glyco luc inh | PAX8 inh HTS | EBV LMP1 NFkB | Shn3 3UTR inh
COC(=O)c1cccc(C#CC(NP(=O)(c2ccccc2)c2ccccc2)c2ccccc2)c1 (stereo not given) | -6 | / | -1 | 17 | -2 | 12
CO[C@@H]1CN(C)C(=O)c2ccc(NC(C)=O)cc2OC[C@@H](C)N(Cc2ccccn2)C[C@@H]1C | 2[16.7 µM] | / | / | -11 | / | /
CCNC(=O)C[C@@H]1CC[C@H]2[C@H](COc3ccc(NC(=O)c4cc(C)on4)cc3C(=O)N2C)O1 | 0[16.7 µM] | / | / | -5 | / | /
CCN1C(=O)[C@@H]2[C@@H](c3ccc(-c4ccc(Cl)c(Cl)c4)cc3)N3CCCC[C@@]3(C(=O)OC)[C@@H]2C1=O | 63* | / | -8 | 3 | 10 | 30
CCCc1ccc(-c2cc(C(=O)N/N=C/c3ccc([N+](=O)[O-])o3)c3ccccc3n2)cc1 | / | -1 | 9 | / | 58* | -10
Cc1ccc(-c2csc(NC(=O)c3cccc(S(=O)(=O)N4CCN(C)CC4)c3)n2)cc1 | 25 | 0 | 2 | 18 | 8 | 49
COc1cc(CSc2nnnn2-c2ccc(C)cc2)cc(OC)c1OC | 95* | -3 | -2 | / | 27 | 90*
Cc1ccc(NC(=O)c2ccc(CN3CCN(C)CC3)cc2)cc1Nc1nccc(-c2cccnc2)n1 | 24 | / | 1 | -24 | 77* | -32
COc1cc(NC(C(=O)Nc2cccc(C(C)=O)c2)c2ccccc2)cc(OC)c1OC (stereo not given) | / | 18 | 27* | / | -3 | 14
C[C@H]1CN([C@@H](C)CO)C(=O)Cc2cc(NC(=O)Nc3cccc4ccccc34)ccc2O[C@H]1CN(C)S(=O)(=O)c1ccc(F)cc1 | 59*[16.7 µM] | / | / | 25 | / | /
O=C(CN1CCCN(Cc2ccc(F)cc2Cl)C1=O)NC1CCCCCCC1 | 72* | 49 | 0 | / | 2 | 2
Cc1cc(/C=C(\C#N)C(N)=O)c(C)n1-c1ccc(N2CCOCC2)c([N+](=O)[O-])c1 | 40 | 4 | -1 | -3 | -9 | 33
CCCNC(=O)C[C@H]1C[C@H]2c3cc(NC(=O)Cc4ccncc4)ccc3O[C@H]2[C@H](CO)O1 | 88*[16.7 µM] | / | / | -4 | / | /
CC(C)NC(=O)Nc1ccc2c(c1)C(=O)N([C@@H](C)CO)C[C@@H](C)[C@@H](CN(C)Cc1ccc(C(F)(F)F)cc1)OCCCC[C@@H](C)O2 | 70*[16.7 µM] | / | / | 10 | / | /
C[C@@H]1CCCCO[C@@H](CN(C)C(=O)CCC(F)(F)F)[C@@H](C)CN([C@@H](C)CO)C(=O)c2cc(NC(=O)CCC(F)(F)F)ccc2O1 | -14[16.7 µM] | / | / | -19 | / | /
COc1ccccc1NC(=O)N[C@@H]1CC[C@H](CC(=O)N[C@H](C)c2ccccc2)O[C@@H]1CO | 75*[16.7 µM] | / | / | 3 | / | /
CN1CCN(C(=O)C[C@@H]2C[C@H]3c4cc(NC(=O)C5CCC5)ccc4O[C@H]3[C@@H](CO)O2)CC1 | -2[16.7 µM] | / | / | 7 | / | /
Cc1nnc(SCc2cnc(-c3ccc(C(C)C)cc3)s2)n1C | -188 | 5 | -11 | / | 43* | -19
C[C@@H]1CCCCO[C@@H](CN(C)Cc2ccccc2)[C@@H](C)CN([C@H](C)CO)C(=O)c2cc(NC(=O)Nc3ccc(C(F)(F)F)cc3)ccc2O1 | 22[16.7 µM] | / | / | 77* | / | /
COc1ccccc1-c1cnc2c(c1)C(=O)N([C@@H](C)CO)C[C@@H](C)[C@H](CN(C)C(=O)c1ccncc1)O2 | 14[16.7 µM] | / | / | / | / | /
Cc1nc2c(-c3ccc(F)cc3)c(C)nn2c(C)c1CCC(=O)N1CCC(Cc2ccccc2)CC1 | 55* | / | 2 | 6 | -3 | -1
CC(C)CC#Cc1ccc([C@H]2[C@@H](CO)N3CCCCN(C(=O)Nc4ccccc4)C[C@@H]23)cc1 | / | / | / | -7 | / | /
Cc1noc(C)c1NC(=O)Nc1ccc2c(c1)C(=O)N([C@@H](C)CO)C[C@@H](C)[C@@H](CN(C)S(=O)(=O)c1cccs1)OCCCC[C@H](C)O2 | -14[16.7 µM] | / | / | -13 | / | /
O=C(C[C@@H]1C=C[C@@H](NC(=O)Nc2ccc(F)cc2)[C@@H](CO)O1)NCc1ccccn1 | 11[16.7 µM] | / | / | -9 | / | /
Cc1cc(NC(=O)CCS(=O)(=O)c2nc(-c3ccccc3)cc(C(F)(F)F)n2)no1 | / | -4 | -15 | / | -26 | 65
SMILES | Env fusion inh | NSD2 inh | Glyco luc inh | PAX8 inh HTS | EBV LMP1 NFkB | Shn3 3UTR inh
C[C@@H]1CCCCO[C@@H](CN(C)CC2CC2)[C@H](C)CN([C@@H](C)CO)C(=O)c2cc(NS(=O)(=O)c3ccc(F)cc3)ccc2O1 | -4[16.7 µM] | / | / | -8 | / | /
C[C@H](CO)N1C[C@H](C)[C@@H](CN(C)S(=O)(=O)c2ccc(Cl)cc2)Oc2ccc(NC(=O)Nc3cccc4ccccc34)cc2CC1=O | -24[16.7 µM] | / | / | -41 | / | /
COc1ccc(C(c2c(C)n(C)n(-c3ccccc3)c2=O)c2c(C)n(C)n(-c3ccccc3)c2=O)c(OC)c1OC | -2 | -1 | 3 | -15 | 80* | -10
CC(C)NC(=O)Nc1ccc2c(c1)C(=O)N([C@H](C)CO)C[C@@H](C)[C@@H](CN(C)C(=O)Nc1ccc3c(c1)OCO3)O2 | -1[16.7 µM] | / | / | -14 | / | /
O=C(NNC(=S)Nc1ccc(Cl)c(Cl)c1)c1ccccn1 | -14 | -4 | -10 | 57 | 62* | 92*
Cc1ccc(NC(=O)c2cc(CC(C)C)nc3ccccc23)cc1 | 68* | -2 | -10 | 38 | -13 | 16
COc1cc(CN2C[C@@H]3N[C@H](C2)C3c2ccc(-c3ccncc3)cc2)cc(OC)c1 (stereo not given in full) | / | / | / | 1 | / | /
O=C(Nc1cccc(S(=O)(=O)N2CCCCCC2)c1)c1cncc(Br)c1 | 56* | / | -5 | 12 | -3 | 18
CCOc1ccc(C(=O)NCc2ccccc2)cc1Br | / | 6 | 1 | 79* | -4 | 15
CCCNC(=O)COC(=O)c1ccccc1C(=O)c1ccc(Cl)c([N+](=O)[O-])c1 | -44 | 4 | 12 | 54 | 48* | 10
CCCN1C(=O)C2(SC(NC(C)=O)=NN2C(C)=O)c2cc(C)cc(C)c21 (stereo not given) | -7 | -1 | -5 | 17 | 54* | /
CCCc1c(C(=O)N/N=C(\C)c2ccccn2)nnn1-c1nonc1N | -58 | -3 | -10 | 27 | ? | 89*
CCCCCCCCCC[n+]1cccc2c3ccccc3ccc21 | 59* | 9 | 19 | 81* | 30 | 84
C[C@H]1CCCCO[C@H](CN(C)Cc2ccc(C(F)(F)F)cc2)[C@@H](C)CN([C@@H](C)CO)C(=O)c2cc(NS(=O)(=O)c3cccs3)ccc2O1 | 19[16.7 µM] | / | / | 81* | / | /
COc1ccc(-c2ccc(C)cc2)cc1[C@H]1[C@@H]2C=CCC[C@@]2(C)C(=O)N1Cc1ccccc1 | 30 | / | -4 | 4 | -29 | 27
C[C@H](CO)N1C[C@H](C)[C@@H](CN(C)S(=O)(=O)c2ccc(F)cc2)OCCCC[C@H](C)Oc2ccc(NS(=O)(=O)c3ccc(Cl)cc3)cc2C1=O | -5[16.7 µM] | / | / | 90* | / | /

High-throughput results as filed in PubChem BioAssay.
